# High-throughput results as filed in PubChem BioAssay.
# The list is not random: actives were taken first. Their share in the collection is about 3.8%.
# rRNA inh HTS: selective bacterial rRNA inhibition in E. coli; GFP signal change (wild-type ribosome), % (concentration not given with the values); AID 720706; E. coli WT GFP vs humanized-ribosome RFP mutants, fluorescence, 24 h; hits give low values; DMSO median 0, no signal -100; 350,000 compounds, 1.6% hits;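 active = significant combined selectivity score with lowered wild-type GFP, culture density cut under 30%, mutant RFP and density less affected; inactive = any of these conditions unmet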
# ADAM17 inh: inhibitors of human ADAM17. 370,000 compounds, 0.83% hits. P78536. recombinant ADAM17, EDANS/DABCYL FRET peptide cleavage. inhibition, % at 6.95 µM;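 active = inhibition above the mean of compounds lying between control limits plus 3 SD, set per campaign, cut at about 8.5% in these data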;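 also: 0% = DMSO-only wells as the low control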
# FGF22 binding: shifts melting point of recombinant human FGF22. recombinant FGF22 thermal shift, SYPRO orange fluorescence; percent of sucrose octasulfate shift, DMSO zero. Q9HCT0. AID 651658. 340,000 compounds, 1.5% hits. activity (Tm shift, normalised), % at 9.99 µM;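 active = mean Tm shift, scaled 0 neutral to 100 positive control, at about 1.3% or above, every replicate too, limit read from the data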
# Target sequence (Q9HCT0 whole entry, looked up): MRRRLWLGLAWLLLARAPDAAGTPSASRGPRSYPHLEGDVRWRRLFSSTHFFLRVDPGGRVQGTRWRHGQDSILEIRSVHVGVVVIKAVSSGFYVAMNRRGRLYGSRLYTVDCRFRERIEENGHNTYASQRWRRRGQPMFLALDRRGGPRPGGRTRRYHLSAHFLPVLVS
# ADAM10 inh: ADAM10 inhibition, QFRET primary screen. inhibition, % at 7 µM. 370,000 compounds, 0.62% hits. recombinant ADAM10, EDANS/DABCYL FRET peptide cleavage, 3 h. AID 720582. O14672;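 active = inhibition above a per-campaign cutoff equal to the mean of compounds falling between control-based bounds plus 3 SD, cut at about 20% in these data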;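 also: 0% = DMSO wells while the 100% control is not disclosed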
# proKLK7 act: proKLK7 (human) activation, primary screen. purified proKLK7, EDANS-DABCYL substrate fluorescence; 100% is mature enzyme control, 0% vehicle. activation, % at 7 µM. 370,000 compounds, 0.9% hits;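 active = activation above the mean of all tested compounds plus 3 SD, computed per campaign excluding outliers beyond control limits, cut at about 13% in these data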
# Target sequence (P49862 whole entry, looked up): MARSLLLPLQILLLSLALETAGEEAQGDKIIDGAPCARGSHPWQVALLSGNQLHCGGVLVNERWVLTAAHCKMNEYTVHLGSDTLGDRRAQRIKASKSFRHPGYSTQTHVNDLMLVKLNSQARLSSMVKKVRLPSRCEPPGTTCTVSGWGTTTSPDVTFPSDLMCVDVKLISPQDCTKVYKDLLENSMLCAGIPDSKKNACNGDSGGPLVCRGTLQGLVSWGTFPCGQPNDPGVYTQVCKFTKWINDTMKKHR
# The depositor's hits bear a star; i = inactive; . = no result shown.
SMILES,rRNA inh HTS,ADAM17 inh,FGF22 binding,ADAM10 inh,proKLK7 act
COc1ccc(CN2CCNC(=O)C2CC(=O)NC2CCCC2)c(C)c1C (stereo unspecified),23,-5,0,-13,-1
COc1ccc(OC)c(NC(=S)NCc2ccccc2OC)c1,-8,-5,1,-4,1
Cn1c(N)c(C(=O)N/N=C/c2ccccc2)sc1=S,-36*,1,1,-8,1
CC(=O)OC1(C(C)=O)CCC2C3CC4OC45CC(O)CCC5(C)C3CCC21C (stereo unspecified),-9,1,0,-3,0
CC1(C)Cc2ccccc2C(/C(C#N)=N/O)=N1,4,0,43*,4,0
CCCC(=O)NC(c1ccc(OC)cc1)c1c(O)ccc2ccccc12 (stereo unspecified),-27*,-26,0,-71,-2
Cc1cc2nc(/C=C/c3cccnc3)[nH]c2cc1C,-28*,i,0,i,44*
Cc1ccccc1C(=O)N1CCN(c2ccc(NC(=O)c3ccco3)cc2Cl)CC1,.,-1,.,0,0
C=C(C)CSc1cc(C)nc2c(-c3ccccc3)c(C)nn12,-49*,2,0,0,0
COc1ccc(S(=O)(=O)N(C)C[C@H]2OCCCC[C@@H](C)Oc3ccc(NS(=O)(=O)c4ccccc4)cc3C(=O)N([C@@H](C)CO)C[C@H]2C)cc1,-1,.,0,.,.
O=C(NC[C@H]1N[C@H](CO)[C@@H]1c1ccc(C2=CCCCC2)cc1)c1ccccc1,-61,.,.,.,.
Cc1ccc(F)cc1NC(=O)Nc1cc(C(C)(C)C)nn1C,.,0,0,1,0
CC(N=C1CC(C)(C)CC(=O)/C1=C(/O)CCCN1C(=O)c2ccccc2C1=O)C(=O)O (stereo unspecified),4,-1,43*,3,-1
CCOC(=O)CNC(=S)N(Cc1ccccc1)Cc1cccs1,-26*,-2,0,0,0
C[C@@H]1CCCCO[C@@H](CN(C)C(=O)Nc2ccc(F)cc2)[C@H](C)CN([C@H](C)CO)C(=O)c2cc(NC(=O)Nc3ccc(F)cc3)ccc2O1,1,.,0,.,.
O=C(Nc1cccc(F)c1)N1C[C@H]2[C@@H](c3ccccc31)[C@@H](CO)N2C(=O)c1cccnc1,-1,.,1,.,.
Cc1cc(C)c(O)c(-c2cc(C(=O)NCCc3ccc(S(N)(=O)=O)cc3)[nH]n2)c1,-33*,2,41,10,0
O=C(Nc1cc(S(=O)(=O)N2CCCCC2)ccc1Cl)C1=NN(c2ccccc2)C(=O)CC1,17,-3,0,0,0
CCCCCNCC(=O)Nc1cc(C(F)(F)F)ccc1OCCOC,7,2,44*,-1,0
CCOc1ccccc1N1CCN(S(=O)(=O)CC)CC1,.,1,.,5,-1
O=C(CN1CCN(S(=O)(=O)c2ccccc2[N+](=O)[O-])CC1)NC(=O)NCc1ccco1,16,-1,43*,-4,0
CC(C)C(=O)N1CCN(c2nc3ccc(Cl)cc3s2)CC1,-35*,-2,0,13,1
S=C(NCCc1ccccn1)Nc1cc(Cl)cc(Cl)c1,-32*,-1,0,4,0
Cc1ccc(SCCNC(=O)/C=C/c2ccccc2Cl)cc1,-24*,6,0,3,0
CC(C)(C)c1ccc(C(CC(=O)O)NC(=O)c2ccccc2F)cc1 (stereo unspecified),10,0,43*,-1,0
SMILES,rRNA inh HTS,ADAM17 inh,FGF22 binding,ADAM10 inh,proKLK7 act
C[C@@H]1CN(C)C(=O)c2cccc(NS(C)(=O)=O)c2O[C@@H]1CN(C)C,1,.,.,.,.
CCOC(=O)CN1C(=O)S/C(=C\c2ccc(-c3cccc(C(=O)O)c3C)o2)C1=O,-8,-2,0,1,0
C=CCNC(=S)N/N=C/c1cccc([N+](=O)[O-])c1,-2,0,43*,0,0
CCC(=O)N(C)C[C@H]1Oc2ncc(-c3ccc(F)cc3)cc2C(=O)N([C@@H](C)CO)C[C@@H]1C,3,.,0,.,.
CCn1c(SCC(=O)Nc2nc(-c3ccc(C)cc3)cs2)nnc1-c1ccccc1O,.,15*,.,4,0
Cc1cc(NC(=O)CN2CCN(c3ncccn3)CC2)no1,16,-2,0,-3,0
O=C(COc1ccc2c(c1)CCC2)NCc1ccc(Cl)cc1,-30*,4,0,6,0
Clc1ccc(-c2c[n+](Cc3ccc(Br)cc3)c3n2CCCCC3)cc1,-52*,-2,0,-3,2
Cc1ccc(S(=O)(=O)Nc2cccc3c2O[C@@H](CN(C)S(=O)(=O)c2ccc(F)cc2)[C@@H](C)CN([C@H](C)CO)C3=O)cc1,-3,.,0,.,.
C[C@@H]1CN([C@H](C)CO)C(=O)Cc2cc(NC(=O)NC3CCCCC3)ccc2O[C@H]1CN(C)Cc1ccc(C(F)(F)F)cc1,1,.,0,.,.
CC1(c2ccccc2)NC(=O)N(N)C1=O (stereo unspecified),13,0,43*,1,0
Fc1cc(F)cc(NC(=S)NCCCN2CCOCC2)c1,5,2,43*,5,0
CO[C@H]1CN(C)C(=O)c2cc(NS(=O)(=O)c3ccccc3Cl)ccc2OC[C@H](C)NC[C@H]1C,6,.,0,.,.
C/C=C/c1cnc2c(c1)C(=O)N([C@@H](C)CO)C[C@@H](C)[C@H](CN(C)C(=O)Cc1ccccc1)O2,1,.,0,.,.
COc1ccc(NC(=O)CN(C)C(=O)CSc2ccc3c(c2)OCCO3)cc1,4,5,0,2,1
COc1ccc(C2CC(O)(c3ccccc3)Oc3cc(OC)c(OC)c(OC)c32)cc1 (stereo unspecified),-23,6,0,13,0
CCCC#Cc1ccc([C@H]2[C@@H](CO)N3C(=O)CN(C(=O)Nc4cc(F)ccc4F)C[C@@H]23)cc1,-1,.,.,.,.
O=C(NCC1CCCN(Cc2ccccc2F)C1)c1cccc(C(F)(F)F)c1 (stereo unspecified),.,-2,43*,-8,0
C[C@@H]1CCCCO[C@@H](CN(C)C(=O)Nc2ccc3c(c2)OCO3)[C@@H](C)CN([C@H](C)CO)C(=O)c2cc(NC(=O)NC3CCCCC3)ccc2O1,4,.,0,.,.
Cc1cccc(C)c1OCC(O)CN1CCN(c2ccccc2)CC1 (stereo unspecified),-29*,-2,0,1,-1
O=C(Nc1ccccc1)c1cc2n(n1)C(C(F)(F)F)CC(C1CC1)N2 (stereo unspecified),.,-2,43*,-5,0
COC(=O)c1ccc(NC(=O)Nc2ccc([N+](=O)[O-])cc2)cc1,-57,4,0,4,0
NS(=O)(=O)c1ccc(NCc2cnc3ccccc3n2)cc1,2,-4,43*,-11,0
COc1ccc(NC(=O)c2ccc3[nH]c(C)c(C)c3c2)cc1,-25*,0,1,-4,-1
Fc1ccc(Nc2nc3ccccc3s2)cc1,5,4,42,10,0
